According to the supplement of paper PMC11732987, “Enantioselective OTUD7B fragment discovery through chemoproteomics screening and high-throughput optimisation” (Communications Chemistry, 2025):

How the values were obtained:
Experiment in all cases: log2 ratio of Biotin-Ahx-Ub-VS probe labelling (fragment/DMSO); higher = less target engagement (more negative = stronger competition), active = hit call of the paper (q ≤ 0.05, log2 ratio ≤ -1)
Details in all cases: compound concentration: 200 uM; treatment time: 3 h
[1] = target: T1, USP19 (UniProt O94966)
T1 sequence (whole entry): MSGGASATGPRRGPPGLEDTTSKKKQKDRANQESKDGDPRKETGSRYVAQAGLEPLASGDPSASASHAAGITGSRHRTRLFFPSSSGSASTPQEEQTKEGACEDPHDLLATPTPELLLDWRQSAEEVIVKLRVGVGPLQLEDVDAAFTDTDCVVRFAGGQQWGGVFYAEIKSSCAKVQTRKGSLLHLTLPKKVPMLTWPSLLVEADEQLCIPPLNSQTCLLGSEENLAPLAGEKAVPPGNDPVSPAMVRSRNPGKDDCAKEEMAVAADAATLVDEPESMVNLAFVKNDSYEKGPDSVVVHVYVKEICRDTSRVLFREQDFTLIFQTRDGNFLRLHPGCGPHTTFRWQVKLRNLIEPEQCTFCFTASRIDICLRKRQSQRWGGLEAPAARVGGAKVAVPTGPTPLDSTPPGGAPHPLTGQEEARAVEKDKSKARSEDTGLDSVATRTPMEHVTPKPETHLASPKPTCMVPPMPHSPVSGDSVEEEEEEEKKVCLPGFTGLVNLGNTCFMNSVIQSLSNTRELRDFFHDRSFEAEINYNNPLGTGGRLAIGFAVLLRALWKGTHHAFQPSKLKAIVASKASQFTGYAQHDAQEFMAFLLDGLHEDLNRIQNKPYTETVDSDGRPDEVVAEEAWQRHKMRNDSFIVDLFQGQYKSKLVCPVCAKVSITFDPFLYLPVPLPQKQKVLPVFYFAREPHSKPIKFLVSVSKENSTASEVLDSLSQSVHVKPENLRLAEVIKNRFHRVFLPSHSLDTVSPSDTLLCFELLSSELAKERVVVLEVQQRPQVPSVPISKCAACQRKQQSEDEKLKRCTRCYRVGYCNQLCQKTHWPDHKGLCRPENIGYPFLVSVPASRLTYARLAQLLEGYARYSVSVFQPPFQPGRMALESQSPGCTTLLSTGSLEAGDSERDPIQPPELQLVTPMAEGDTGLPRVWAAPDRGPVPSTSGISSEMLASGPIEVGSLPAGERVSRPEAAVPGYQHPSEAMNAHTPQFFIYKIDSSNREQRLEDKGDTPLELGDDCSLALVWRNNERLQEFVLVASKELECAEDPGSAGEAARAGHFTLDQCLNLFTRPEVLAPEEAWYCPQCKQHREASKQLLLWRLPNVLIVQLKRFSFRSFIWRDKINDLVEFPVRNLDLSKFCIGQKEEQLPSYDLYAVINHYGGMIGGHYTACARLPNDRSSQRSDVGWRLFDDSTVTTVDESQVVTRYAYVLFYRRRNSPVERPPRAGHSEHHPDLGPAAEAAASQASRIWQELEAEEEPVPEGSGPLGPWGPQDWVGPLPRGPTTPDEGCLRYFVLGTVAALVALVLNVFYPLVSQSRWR
Summary of the method: (§1)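 Labelled DUBs were enriched with NeutrAvidin, digested with LysC and trypsin, and run by diaPASEF LC-MS/MS. The labelling used Biotin-Ahx-Ub-VS at 0.5 µM final for 1 h on HEK293T lysate (495 µg per sample) previously treated in triplicate with fragment at 200 µM or vehicle for 3 h. Values are average log2 fragment/vehicle ratios by unpaired t-test on global-median-normalised Spectronaut quantities of proteins with ≥2 unique peptides.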

[2] = target: T2, USP22 (UniProt Q9UPT9)
T2 sequence (whole entry): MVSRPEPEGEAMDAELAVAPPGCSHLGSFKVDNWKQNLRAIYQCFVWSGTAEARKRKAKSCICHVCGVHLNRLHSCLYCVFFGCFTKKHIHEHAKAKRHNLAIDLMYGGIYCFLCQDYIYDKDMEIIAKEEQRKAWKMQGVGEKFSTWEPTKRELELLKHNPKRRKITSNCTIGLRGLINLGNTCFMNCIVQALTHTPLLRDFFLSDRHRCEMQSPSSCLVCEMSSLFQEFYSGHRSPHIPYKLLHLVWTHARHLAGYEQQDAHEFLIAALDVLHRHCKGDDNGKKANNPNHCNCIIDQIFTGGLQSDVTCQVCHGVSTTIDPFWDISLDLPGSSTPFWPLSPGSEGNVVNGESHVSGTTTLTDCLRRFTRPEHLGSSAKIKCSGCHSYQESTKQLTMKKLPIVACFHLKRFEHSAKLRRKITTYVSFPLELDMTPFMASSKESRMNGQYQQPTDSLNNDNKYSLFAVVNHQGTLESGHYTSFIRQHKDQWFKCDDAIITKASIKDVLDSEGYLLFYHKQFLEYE
Summary of the method: as §1

[3] = target: USP24 (UniProt Q9UPU5)
Summary of the method: as §1

[4] = target: T3, USP25 (UniProt Q9UHP3)
T3 sequence (whole entry): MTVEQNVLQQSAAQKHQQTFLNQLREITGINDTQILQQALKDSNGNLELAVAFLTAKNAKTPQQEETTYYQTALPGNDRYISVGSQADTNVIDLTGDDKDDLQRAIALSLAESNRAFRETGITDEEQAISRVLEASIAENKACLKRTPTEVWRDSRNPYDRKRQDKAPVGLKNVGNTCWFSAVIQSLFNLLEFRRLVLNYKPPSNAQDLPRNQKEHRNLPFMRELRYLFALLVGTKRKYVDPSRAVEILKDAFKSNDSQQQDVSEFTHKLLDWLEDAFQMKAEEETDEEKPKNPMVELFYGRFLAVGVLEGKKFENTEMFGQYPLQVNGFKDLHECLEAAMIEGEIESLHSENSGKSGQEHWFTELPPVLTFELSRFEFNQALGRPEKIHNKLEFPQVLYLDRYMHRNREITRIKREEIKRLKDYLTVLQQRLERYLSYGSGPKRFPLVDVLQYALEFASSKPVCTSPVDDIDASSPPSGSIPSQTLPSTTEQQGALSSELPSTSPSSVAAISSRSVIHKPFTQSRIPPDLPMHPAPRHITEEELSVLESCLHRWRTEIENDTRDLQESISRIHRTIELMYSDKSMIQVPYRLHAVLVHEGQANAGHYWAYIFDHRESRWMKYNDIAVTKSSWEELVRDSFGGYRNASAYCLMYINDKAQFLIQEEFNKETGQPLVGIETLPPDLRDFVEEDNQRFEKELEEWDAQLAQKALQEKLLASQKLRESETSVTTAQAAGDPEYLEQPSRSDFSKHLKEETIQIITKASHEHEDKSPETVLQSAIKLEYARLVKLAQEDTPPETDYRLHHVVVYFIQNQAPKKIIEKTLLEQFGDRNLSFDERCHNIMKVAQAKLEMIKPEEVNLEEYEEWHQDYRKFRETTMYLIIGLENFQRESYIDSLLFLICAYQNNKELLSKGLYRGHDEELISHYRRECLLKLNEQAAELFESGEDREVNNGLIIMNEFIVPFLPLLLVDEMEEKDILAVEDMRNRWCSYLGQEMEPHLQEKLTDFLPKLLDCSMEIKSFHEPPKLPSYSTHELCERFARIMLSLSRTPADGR
Summary of the method: as §1

[5] = target: T4, USP28 (UniProt Q96RU2)
T4 sequence (whole entry): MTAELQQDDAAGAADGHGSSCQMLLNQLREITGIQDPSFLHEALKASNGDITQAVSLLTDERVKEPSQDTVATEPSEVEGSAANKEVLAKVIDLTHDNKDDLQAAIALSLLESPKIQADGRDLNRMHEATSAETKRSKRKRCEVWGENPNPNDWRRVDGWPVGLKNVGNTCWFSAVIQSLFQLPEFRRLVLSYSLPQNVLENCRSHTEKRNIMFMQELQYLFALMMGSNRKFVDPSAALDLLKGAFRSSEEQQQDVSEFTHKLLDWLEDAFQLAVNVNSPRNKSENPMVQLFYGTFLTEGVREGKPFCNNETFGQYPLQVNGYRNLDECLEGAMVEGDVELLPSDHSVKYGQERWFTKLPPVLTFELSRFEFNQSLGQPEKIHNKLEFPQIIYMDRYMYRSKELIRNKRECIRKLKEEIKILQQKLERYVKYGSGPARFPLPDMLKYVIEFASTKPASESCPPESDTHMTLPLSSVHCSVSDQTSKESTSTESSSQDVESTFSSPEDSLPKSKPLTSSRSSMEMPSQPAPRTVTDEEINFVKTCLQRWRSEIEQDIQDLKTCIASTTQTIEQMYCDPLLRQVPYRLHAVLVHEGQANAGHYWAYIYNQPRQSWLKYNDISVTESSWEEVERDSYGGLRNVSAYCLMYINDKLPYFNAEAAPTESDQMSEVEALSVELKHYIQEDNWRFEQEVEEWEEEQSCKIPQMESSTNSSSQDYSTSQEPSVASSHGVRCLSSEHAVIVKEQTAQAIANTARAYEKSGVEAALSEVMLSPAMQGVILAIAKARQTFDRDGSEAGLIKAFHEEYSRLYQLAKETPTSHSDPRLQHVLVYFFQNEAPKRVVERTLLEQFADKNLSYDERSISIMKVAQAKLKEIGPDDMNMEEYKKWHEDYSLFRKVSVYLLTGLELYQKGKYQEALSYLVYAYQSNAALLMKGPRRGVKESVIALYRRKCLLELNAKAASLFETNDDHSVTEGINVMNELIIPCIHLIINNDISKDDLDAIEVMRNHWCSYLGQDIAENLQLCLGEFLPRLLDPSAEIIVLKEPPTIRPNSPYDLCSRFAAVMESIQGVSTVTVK
Summary of the method: as §1

Measured: log2 ratio of Biotin-Ahx-Ub-VS probe labelling

Chain of USP24 (Q9UPU5 whole entry): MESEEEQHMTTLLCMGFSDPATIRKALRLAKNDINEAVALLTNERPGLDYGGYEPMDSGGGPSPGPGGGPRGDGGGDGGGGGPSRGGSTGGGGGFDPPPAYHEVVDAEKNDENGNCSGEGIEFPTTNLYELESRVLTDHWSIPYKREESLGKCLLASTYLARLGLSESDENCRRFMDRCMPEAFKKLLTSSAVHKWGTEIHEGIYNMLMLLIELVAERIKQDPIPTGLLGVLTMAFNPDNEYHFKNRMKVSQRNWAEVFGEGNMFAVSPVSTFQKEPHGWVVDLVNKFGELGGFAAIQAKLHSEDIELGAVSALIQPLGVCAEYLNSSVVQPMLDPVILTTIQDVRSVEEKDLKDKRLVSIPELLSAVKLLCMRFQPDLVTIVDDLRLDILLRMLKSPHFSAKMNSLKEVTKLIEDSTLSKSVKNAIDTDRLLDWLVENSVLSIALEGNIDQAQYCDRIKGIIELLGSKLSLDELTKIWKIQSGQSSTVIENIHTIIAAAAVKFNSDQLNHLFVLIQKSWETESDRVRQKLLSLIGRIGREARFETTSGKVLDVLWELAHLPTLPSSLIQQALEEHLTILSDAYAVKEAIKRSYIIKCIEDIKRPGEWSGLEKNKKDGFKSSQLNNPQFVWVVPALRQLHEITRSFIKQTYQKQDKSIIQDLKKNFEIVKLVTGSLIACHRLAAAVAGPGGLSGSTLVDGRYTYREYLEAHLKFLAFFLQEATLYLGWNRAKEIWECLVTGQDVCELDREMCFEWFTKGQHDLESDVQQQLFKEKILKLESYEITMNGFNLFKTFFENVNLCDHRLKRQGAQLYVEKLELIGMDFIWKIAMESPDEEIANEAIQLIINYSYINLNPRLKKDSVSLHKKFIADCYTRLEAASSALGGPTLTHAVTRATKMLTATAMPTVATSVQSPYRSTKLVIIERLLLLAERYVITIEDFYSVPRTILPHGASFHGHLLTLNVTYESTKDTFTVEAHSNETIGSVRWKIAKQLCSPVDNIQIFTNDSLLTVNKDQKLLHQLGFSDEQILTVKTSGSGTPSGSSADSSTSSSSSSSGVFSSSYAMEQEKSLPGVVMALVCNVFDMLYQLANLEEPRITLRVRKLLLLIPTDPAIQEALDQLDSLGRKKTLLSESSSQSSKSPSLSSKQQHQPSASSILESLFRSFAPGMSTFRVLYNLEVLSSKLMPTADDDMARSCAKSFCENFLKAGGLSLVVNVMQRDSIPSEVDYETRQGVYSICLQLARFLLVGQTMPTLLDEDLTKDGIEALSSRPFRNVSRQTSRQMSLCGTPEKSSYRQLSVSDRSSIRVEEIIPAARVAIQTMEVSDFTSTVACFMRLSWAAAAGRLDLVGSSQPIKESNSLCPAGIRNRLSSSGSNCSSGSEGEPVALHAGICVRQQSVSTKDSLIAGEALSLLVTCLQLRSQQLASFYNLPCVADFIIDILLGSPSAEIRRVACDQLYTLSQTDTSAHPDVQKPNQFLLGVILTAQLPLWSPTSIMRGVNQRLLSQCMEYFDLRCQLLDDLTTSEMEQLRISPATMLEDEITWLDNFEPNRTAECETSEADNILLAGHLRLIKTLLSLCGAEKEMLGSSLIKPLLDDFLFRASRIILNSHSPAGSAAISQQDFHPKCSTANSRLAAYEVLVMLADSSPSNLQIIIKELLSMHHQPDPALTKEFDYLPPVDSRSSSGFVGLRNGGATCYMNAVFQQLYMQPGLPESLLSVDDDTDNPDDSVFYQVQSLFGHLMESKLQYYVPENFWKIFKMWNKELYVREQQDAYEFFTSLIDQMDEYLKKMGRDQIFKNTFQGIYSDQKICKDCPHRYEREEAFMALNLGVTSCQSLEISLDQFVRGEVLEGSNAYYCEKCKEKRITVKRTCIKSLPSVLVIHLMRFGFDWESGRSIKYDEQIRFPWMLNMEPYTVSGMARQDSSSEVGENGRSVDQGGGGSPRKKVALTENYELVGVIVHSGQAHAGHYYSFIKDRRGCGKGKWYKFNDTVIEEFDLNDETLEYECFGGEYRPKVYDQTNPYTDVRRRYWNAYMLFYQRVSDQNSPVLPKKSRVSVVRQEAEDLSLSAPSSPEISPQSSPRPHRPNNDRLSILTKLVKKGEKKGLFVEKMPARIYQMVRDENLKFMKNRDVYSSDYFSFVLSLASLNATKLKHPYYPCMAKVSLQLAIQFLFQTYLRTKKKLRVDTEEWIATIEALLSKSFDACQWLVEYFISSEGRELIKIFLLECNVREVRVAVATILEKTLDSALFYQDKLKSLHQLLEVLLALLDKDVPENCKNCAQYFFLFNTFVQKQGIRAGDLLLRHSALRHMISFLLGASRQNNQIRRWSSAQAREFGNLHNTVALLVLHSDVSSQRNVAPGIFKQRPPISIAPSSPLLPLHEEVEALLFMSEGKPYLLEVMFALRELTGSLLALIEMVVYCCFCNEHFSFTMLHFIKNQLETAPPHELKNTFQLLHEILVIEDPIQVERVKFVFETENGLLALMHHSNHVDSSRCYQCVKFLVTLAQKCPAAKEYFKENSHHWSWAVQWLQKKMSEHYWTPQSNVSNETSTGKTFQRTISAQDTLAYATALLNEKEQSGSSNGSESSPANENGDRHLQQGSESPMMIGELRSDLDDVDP

Cc1noc(C)c1CNC(=O)CCl
inactive: [1] -0.666 | [2] -0.912 | [3] -0.8 | [4] -0.554 | [5] -0.971
